Assay [1] in a line: TOX21_p53_BLA_p2_viability: Viability Assessment in the Tox21 HCT-116 p53 Agonism Beta-lactamase Assay, Phase 2 (AID 2283591).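 Further: actives lower the ATP signal meaning cytotoxicity.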 The essentials:
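HCT-116 p53-bla cells (4000/well) rested 5 h at 37C, then received compounds in DMSO (217-fold dilution) for 16 h at 37C, 5% CO2. After the CCF4 read, CellTiter-Glo was added; ATP luminescence was read after 30 min at room temperature.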

In assay [2] the target is Cellular tumor antigen p53 (Homo sapiens) (UniProt P04637). Kind of assay: TOX21_p53_BLA_p2_ratio: Tox21 HCT-116 p53 Agonism Beta-lactamase Assay, Ratio, Phase 2 (AID 2283592). The essentials: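 HCT116 p53-bla; 4000 cells/well; 5 h pre-incubation; cpd in DMSO, 217-fold dilution; 16 h 37C/5% CO2; CCF4-AM 2 h RT; Ex 405, Em 460/530 ratio; DMSO = baseline; positive fitting direction.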
Sequence of Cellular tumor antigen p53 (Homo sapiens) (P04637 whole entry, looked up): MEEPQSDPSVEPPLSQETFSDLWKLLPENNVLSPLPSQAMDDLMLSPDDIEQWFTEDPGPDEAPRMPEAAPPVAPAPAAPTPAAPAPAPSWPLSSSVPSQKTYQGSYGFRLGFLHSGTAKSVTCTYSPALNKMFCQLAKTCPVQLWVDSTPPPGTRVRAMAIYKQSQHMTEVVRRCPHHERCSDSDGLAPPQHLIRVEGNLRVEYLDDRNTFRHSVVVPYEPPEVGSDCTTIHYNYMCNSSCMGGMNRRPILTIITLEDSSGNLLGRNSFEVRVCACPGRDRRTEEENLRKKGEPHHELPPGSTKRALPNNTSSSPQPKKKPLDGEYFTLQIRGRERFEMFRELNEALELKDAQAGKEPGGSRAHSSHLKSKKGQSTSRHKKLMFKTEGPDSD

Assay [3] in a line: TOX21_p53_BLA_p3_viability: Viability Assessment in the Tox21 HCT-116 p53 Agonism Beta-lactamase Assay, Phase 3 (AID 2283593).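 Further: cells exposed to compound for 16 h before reading.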 The essentials: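 HCT-116 cells (4000/well) rested 5 h at 37C, then got DMSO compounds by pin tool (217-fold dilution) for 16 h at 37C, 5% CO2. After the bla read, CellTiter-Glo was added and luminescence read at 30 min, room temperature.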
The target of assay [4] is Cellular tumor antigen p53 (Homo sapiens) (UniProt P04637). Kind of assay: TOX21_p53_BLA_p3_ratio: Tox21 HCT-116 p53 Agonism Beta-lactamase Assay, Ratio, Phase 3 (AID 2283596). The essentials: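 HCT116 p53-bla cells (4000/well) given compound in DMSO (217-fold dilution) after 5 h, incubated 16 h at 37C. CCF4-AM substrate 2 h at room temperature; 460/530 nm emission ratio, gain fitted against DMSO.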

For assay [5] the target is unchanged. Put plainly: TOX21_p53_BLA_p5_ratio: Tox21 HCT-116 p53 Agonism Beta-lactamase Assay, Ratio, Phase 5 (AID 2283599). The essentials:
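HCT-116 cells carrying a p53-inducible beta-lactamase reporter were seeded at 4000 cells/well and dosed after 5 h with compound in DMSO (217-fold dilution). After 16 h at 37C, CCF4-AM substrate was added for 2 h, and the 460/530 nm emission ratio was scored as gain-of-signal versus DMSO.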

For assay [6] the target is unchanged. Put plainly: TOX21_p53_BLA_p4_ratio: Tox21 HCT-116 p53 Agonism Beta-lactamase Assay, Ratio, Phase 4 (AID 2283601). The essentials: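 HCT116 cells carrying an inducible beta-lactamase reporter were plated at 4000 cells/well, rested 5 h, then exposed to compounds in DMSO (217-fold dilution) for 16 h at 37C. CCF4-AM substrate was loaded 2 h at room temperature; 460/530 nm emission ratio scored gain-of-signal versus DMSO.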

Assay [7] is described as follows: TOX21_p53_BLA_p5_viability: Viability Assessment in the Tox21 HCT-116 p53 Agonism Beta-lactamase Assay, Phase 5 (AID 2283600). The essentials:
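4000 cells/well; 5 h pre-incubation; DMSO compounds pin-transferred, 217-fold dilution; 16 h, 37C/5% CO2; CCF4-AM 2 h RT; CellTiter-Glo 30 min RT; luminescence.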

Assay [8] addresses Thyroid hormone receptor alpha (Rattus norvegicus) + Thyroid hormone receptor beta (Rattus norvegicus) (UniProt P18113+P63059). Put plainly: TOX21_TR_LUC_GH3_Antagonist_Followup: Tox21 GH3 Thyroid Hormone Receptor Antagonism Luciferase Follow-Up Assay (AID 2283942). The essentials: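 Rat pituitary GH3 cells with a TRα/TRβ-driven luciferase reporter, 5 h attachment, then 15 concentrations (92 uM to 5nM final) plus 1.0 nM T3 agonist, 24 h at 37C/5% CO2. ONE-Glo luminescence; signal change fitted against DMSO baseline.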

The target of another assay is THRA (gene 7067) (UniProt P10827). Kind of assay: TOX21_TRA_COA_Antagonist_Followup_ratio: Tox21 Thyroid Hormone Receptor alpha Antagonism through Coactivator Recruitment Follow-Up Assay, Ratio (AID 2283953). The essentials: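 This follow-up to the GH3 luciferase screen checks specificity in a cell-free format. It measures SRC-2 coactivator peptide binding to TRα LBD by TR-FRET and scores loss of ratio signal relative to DMSO.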
Sequence of THRA (gene 7067) (P10827 whole entry, looked up, the tested form may be a part): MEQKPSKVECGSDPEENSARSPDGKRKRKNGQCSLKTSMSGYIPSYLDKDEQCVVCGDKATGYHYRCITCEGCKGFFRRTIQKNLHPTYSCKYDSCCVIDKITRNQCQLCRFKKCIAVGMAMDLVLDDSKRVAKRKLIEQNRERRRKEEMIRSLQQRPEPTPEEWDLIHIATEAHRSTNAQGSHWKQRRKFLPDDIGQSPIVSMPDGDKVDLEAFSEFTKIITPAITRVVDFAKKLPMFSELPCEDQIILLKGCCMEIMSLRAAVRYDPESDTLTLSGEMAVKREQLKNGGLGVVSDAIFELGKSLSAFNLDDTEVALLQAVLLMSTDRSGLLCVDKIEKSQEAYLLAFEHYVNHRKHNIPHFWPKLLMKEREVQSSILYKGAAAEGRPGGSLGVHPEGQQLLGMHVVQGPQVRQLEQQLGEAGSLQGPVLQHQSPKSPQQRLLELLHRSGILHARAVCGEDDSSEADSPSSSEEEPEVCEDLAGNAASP

In the next assay the target is THRB (gene 7068) (UniProt P10828). Kind of assay: TOX21_TRB_BLA_Antagonist_Followup_ratio: Tox21 Thyroid Hormone Receptor beta Antagonism Beta-lactamase (BLA) Follow-Up Assay, Ratio (AID 2283958). The essentials: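 GAL4-DBD/human TRβ-LBD fusion in GeneBLAzer UAS-bla HEK293T cells, 3,000 cells/well in phenol red-free DMEM with 2% charcoal-stripped FBS; compounds at 11 concentrations in triplicate, 18 h at 37C. CCF4-AM substrate 2 h, 460:530 nm ratio relative to DMSO.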
Sequence of THRB (gene 7068) (P10828 whole entry, looked up, the tested form may be a part): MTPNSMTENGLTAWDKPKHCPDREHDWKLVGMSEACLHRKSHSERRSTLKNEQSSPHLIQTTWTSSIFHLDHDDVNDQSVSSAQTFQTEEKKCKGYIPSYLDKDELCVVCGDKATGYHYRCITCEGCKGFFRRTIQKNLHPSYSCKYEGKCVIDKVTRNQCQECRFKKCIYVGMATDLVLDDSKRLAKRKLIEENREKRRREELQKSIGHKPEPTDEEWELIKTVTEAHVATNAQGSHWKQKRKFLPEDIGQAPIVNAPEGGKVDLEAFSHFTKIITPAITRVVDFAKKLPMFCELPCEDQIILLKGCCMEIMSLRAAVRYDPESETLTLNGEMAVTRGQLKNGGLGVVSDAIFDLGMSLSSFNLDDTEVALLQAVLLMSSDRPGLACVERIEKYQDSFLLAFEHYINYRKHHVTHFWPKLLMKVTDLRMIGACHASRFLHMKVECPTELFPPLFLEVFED

Assay [9] can be described thus: TOX21_TRB_BLA_Antagonist_Followup_viability: Viability Assessment in the Tox21 Thyroid Hormone Receptor beta Antagonism Beta-lactamase (BLA) Follow-Up Assay (AID 2283961). The essentials:
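TRβ-bla HEK293T (human TRβ LBD fused to GAL4 DBD), 3,000 cells/well, 2% charcoal-stripped FBS, phenol red-free medium; 18 h compound exposure, 37C; CellTiter-Glo 30 min RT; luminescence, loss-of-signal readout.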

The target in assay [10] is Retinoic acid receptor RXR-alpha (Homo sapiens) (UniProt P19793). Kind of assay: TOX21_TR_RXR_BLA_Antagonist_Followup_ratio: Tox21 Thyroid Hormone Receptor beta Retinoid X Receptor alpha (RXRa) Antagonism Beta-lactamase (BLA) Follow-Up Assay, Ratio (AID 2283972). The essentials: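 HEK293T RXRa-bla, 2% charcoal-stripped FBS medium, 16 h compound exposure at 37C, qHTS 11 conc x3. CCF4 FRET ratio ch2/ch1 (460:530), DMSO = baseline, loss-of-signal fit.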
Sequence of Retinoic acid receptor RXR-alpha (Homo sapiens) (P19793 whole entry, looked up): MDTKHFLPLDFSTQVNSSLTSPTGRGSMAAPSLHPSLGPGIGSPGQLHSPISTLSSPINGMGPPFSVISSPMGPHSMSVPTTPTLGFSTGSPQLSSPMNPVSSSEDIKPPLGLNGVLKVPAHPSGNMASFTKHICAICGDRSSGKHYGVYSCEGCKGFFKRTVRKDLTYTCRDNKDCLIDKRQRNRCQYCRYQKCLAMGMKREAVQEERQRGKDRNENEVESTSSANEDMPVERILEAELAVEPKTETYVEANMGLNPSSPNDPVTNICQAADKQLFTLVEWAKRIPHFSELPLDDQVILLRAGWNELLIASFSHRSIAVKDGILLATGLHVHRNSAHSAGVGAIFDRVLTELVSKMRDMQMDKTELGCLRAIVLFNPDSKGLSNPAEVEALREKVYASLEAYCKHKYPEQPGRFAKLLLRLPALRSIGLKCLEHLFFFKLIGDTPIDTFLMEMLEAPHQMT

The nature of assay [11]: TOX21_TR_RXR_BLA_Antagonist_Followup_viability: Viability Assessment in the Tox21 Thyroid Hormone Receptor beta Retinoid X Receptor alpha (RXRa) Antagonism Beta-lactamase (BLA) Follow-Up Assay (AID 2283979). The essentials:
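RXRa-UAS-bla HEK293T cells seeded 2,500/well in phenol red-free DMEM with 2% charcoal-stripped FBS, attached 5 h, then exposed to compounds at 11 concentrations in triplicate for 16 h at 37C/5% CO2. Viability read by CellTiter-Glo ATP luminescence; bidirectional fit versus DMSO.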

Assay [12] in a line: CCTE_Harrill_HTTr_Viability_MCF7: CCTE's 6-hour Cell Viability Assessment for the High-Throughput Transcriptomics (HTTr) Platform, in MCF-7 cells cultured in DMEM + 10% fetal bovine serum, Harrill Lab (AID 2284010; active means hit-call score of the fitted dose curve at least 0.9, where 1 is the maximum; inactive means score below 0.9). The essentials: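 Membrane integrity was scored by high-content imaging of propidium iodide dye exclusion after a 6 h exposure across an eight-point dilution series. Data were fitted bidirectionally relative to DMSO as negative control and baseline.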

Assay [13] in a line: CCTE_Harrill_HTTr_Apoptosis_MCF7: CCTE's 6-hour Apoptosis Assessment for the High-Throughput Transcriptomics (HTTr) Platform, in MCF-7 cells cultured in DMEM + 10% fetal bovine serum, Harrill Lab (AID 2284011; active means hit-call score of the fitted dose curve at least 0.9, where 1 is the maximum; inactive means score below 0.9). The essentials: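 MCF-7 (DMEM + 10% FBS), 384-well; 8-pt dilution series, 6 h chemical exposure; caspase-3/7 activation via CellEvent Caspase 3/7 Green, HCI; bidirectional fit vs DMSO.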

Assay [14] is described as follows: CCTE_Harrill_HTTr_CellCount_MCF7: CCTE's Cell Proliferation Assessment for the High-Throughput Transcriptomics (HTTr) Platform, Harrill Lab (AID 2284012).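 Further: cells exposed to compound for six hours; intended direction is loss of nuclei count meaning fewer cells.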 The essentials:
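MCF-7 cells were exposed for 6 h to an eight-point dilution series; Hoechst-labeled nuclei were counted by high content imaging. Curves were fitted bidirectionally against DMSO as negative control and baseline, with signal loss indicating reduced cell count.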

Inconclusive results are not listed. Activity calls are given as the source filed them. How the source made its calls, unless noted: active means hit-call score of the fitted dose curve at least 0.9, where 1 is the maximum; inconclusive means response in the unintended direction; inactive means score below 0.9.

For `O=c1[nH]oc2c1CCNC2`, the call in [1], in assay [2], in assay [3], in assay [4], in assay [5] and in [6] was inactive.
On to `O=C(O)c1ccc2[nH]cc(CCCCN3CC=C(c4ccccc4)CC3)c2c1`, for which the compound was classed as inactive in assay [1], in assay [2], in assay [3], in assay [4], in assay [5] and in [6].
`COC(=O)[C@@H](N)CCCN/C(N)=N/[N+](=O)[O-]`: the call in assay [1], in assay [2], in assay [3], in [4], in [5] and in assay [6] was inactive.
On to `NC1(c2ccccc2)CCCCC1`, for which the compound was classed as inactive in assay [1], in [2], in assay [3], in assay [4], in assay [5] and in [6].
In the case of `C=CCC1(C(C)CCC)C(=O)N=C(S)NC1=O` (stereo unspecified), the compound was classed as inactive in assay [1], in [2], in [3], in assay [4], in [5] and in assay [6].
With `O=C(NC(=O)c1ccccc1Cl)Nc1ccc(OC(F)(F)F)cc1`, the compound was called inactive in assay [1], in assay [2], in [3], in assay [4], in [5] and in assay [7]. Also, in [6], the outcome was inactive.
Turning to `OCCSCSCCO`, the call in assay [1], in [2], in [3], in assay [4], in assay [5] and in assay [7] was inactive. Also, the result in assay [6] was inactive.
Broadly, the AC50 is the concentration giving half of the maximal activity seen. In the case of `Clc1ccccc1-c1ccccc1Cl`, the result in assay [1], in assay [2], in [4], in assay [5] and in assay [6] was inactive. In addition, the AC50 in assay [3] was 62.2 µM (active).
Regarding `O=C(N[C@@H]1N=C(c2ccccc2F)c2cccc3c2N(CC3)C1=O)c1cc2ccccc2[nH]1`, the compound was called inactive in assay [1], in assay [2], in [3], in [4], in [5] and in assay [7]. In addition, the result (in assay [8]; in the assay with THRA (gene 7067); with THRB (gene 7068); in assay [9]; in [10]; in assay [11]) was inactive. For the same compound, the AC50 in assay [6] is 26.6 µM (active).
As to `Cc1ccccc1-n1c(C)nc2ccccc2c1=O`, the compound was called inactive in assay [1], in [2], in assay [3], in assay [4], in assay [5] and in assay [6].
With `C[C@]12CC[C@@H]3c4ccc(OC(=O)N(CCCl)CCCl)cc4CC[C@H]3[C@@H]1CC[C@@H]2O`, the compound was called inactive in assay [1] and in assay [3]. For the same compound, the AC50 was 24.6 µM (active) in [2], 29 µM (active) in [4], 25.2 µM (active) in assay [5] and 31.9 µM (active) in [6].
Regarding `Clc1ccc(-c2ccc(Cl)c(Cl)c2Cl)c(Cl)c1Cl`, the compound was classed as inactive in [1], in assay [2], in [3], in assay [4], in [5] and in [6].
Take `CCCCCCCCCCCCCC[P+](CCCCCC)(CCCCCC)CCCCCC` (tested in a mixture with another compound): the AC50 in assay [1] was 11.7 µM (active); in [2], 21.4 µM (active); in assay [3] it was 24.1 µM (active); in assay [4] it was 33.5 µM (active); in assay [5], 46.8 µM (active); in assay [7] it was 15.2 µM (active). For the same compound, the outcome in [6] was inactive.
`CC(=O)C=Cc1ccc2c(c1)OCO2`: the result in assay [1], in [3] and in assay [7] was inactive. Besides, the AC50 is 18.1 µM (active) in assay [2], 62.8 µM (active) in assay [4], 71 µM (active) in [5] and 51.2 µM (active) in assay [6].
For `Oc1cccc(Cl)c1`, the outcome in assay [1], in assay [2], in assay [3], in [4], in assay [5] and in assay [7] was inactive. In [6], the outcome was inactive.
For `NC(=O)CN1CCCC1=O`, the outcome in assay [1], in [2], in [3], in [4], in assay [5] and in assay [6] was inactive.
For `Cc1cccc2sc3nncn3c12`, the outcome in [1], in [2], in assay [3], in assay [4], in [5] and in [6] was inactive. Further, the result in assay [12], in assay [13] and in assay [14] was inactive.
For `O=C(O)CC(Cl)C(=O)O` (stereo unspecified), the compound was classed as inactive in assay [1], in assay [3], in assay [4], in assay [5], in assay [7] and in assay [6]. For the same compound, the AC50 in assay [2] was 57.3 µM (active).
Consider `CN1C(=O)NC(=O)C(C)(C2=CCCCC2)C1=O` (stereo unspecified), for which the compound was called inactive in [1], in assay [2], in assay [3], in assay [4], in assay [5] and in [7]. Further, in [6], the result was inactive.

Values taken from PubChem BioAssay (EPA / NIEHS).
